Compound activity as filed in PubChem BioAssay.
The entries come from a sample that favours hits as a whole.
mHTT CaM bind = mHTT-calmodulin interaction abrogation; inhibition, % at 15 µM; AlphaScreen His-mHTT/GST-CaM binding, luminescence; hit rate 3.6% among 190,000;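 note: 0% = both proteins with DMSO and 100% = one protein alone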
Pf apPOL inh = Pf-apPOL DNA polymerase inhibition. Recombinant Pf-apPOL, molecular beacon fluorescence, 1.5 h. inhibition, % at 10 µM. hit rate 0.25% among 210,000. AID 1794808
* = called active by the depositor; . = no result shown. Cut-off read from the data, not from the text of the source: active = inhibition above about 50%; inactive = the rest.

SMILES | mHTT CaM bind | Pf apPOL inh
CCCc1noc(-c2ccc(SCC(=O)Nc3ccc4c(c3)CCC4)nc2)n1 | -14 | -5
COc1ccc(/C=C2\C=C(c3ccccc3)N(c3ccc(C(=O)O)cc3)C2=O)cc1 | 33 | 0
COc1cc(OC)c(C2C(C#N)=C(N)SC(N)=C2C#N)cc1OC | 71* | .
Cc1ccc(NC(=O)C2CCN(c3c(C#N)cnc4ccc(C)cc34)CC2)cc1 | -6 | 2
COc1ccc(C(=O)Nc2nccs2)cc1I | -7 | -9
COc1ccccc1/C=C1/SC(=Nc2ccccc2Cl)NC1=O | 20 | -2
O=C(c1c(F)c(F)c(F)c(F)c1F)N1CCN(c2ccc(F)cc2)CC1 | -6 | -6
COc1cccc(NC(=O)c2coc(=O)c3ccccc23)c1 | 7 | 12
COCCNC(=O)c1cnn2c(C)c(Cc3cc(C)ccc3C)c(C)nc12 | 31 | -9
NC1=Nc2ccc(Cl)cc2SC1 | -1 | .
C=CCn1c(SCC#CCO)nc2ccccc2c1=O | -19 | -6
COc1ccc(C(CCN2CCCC2)c2c(O)cc(OC)cc2OC)cc1 (stereo unspecified) | 14 | -4
CCSC1=N/C(=C\c2c(OC)cc(OC)cc2OC)C(=O)S1 | 43 | -81
COc1ccc(C2=NOC(C(=O)N3CCN(c4ccc(F)cc4)CC3)C2)cc1 (stereo unspecified) | -5 | 11
COc1ccc(OC)c(NS(=O)(=O)c2cc3c(s2)CCN(C(C)=O)C3)c1 | 3 | -3
Nc1c(S(=O)(=O)O)cc(Br)c2c1C(=O)c1ccccc1C2=O | 39 | 0
Cc1ccc(-c2ncc(NC(=O)c3ccccc3Br)cn2)cc1 | 0 | 3
O=C(NCCCn1ccnc1)c1ccc(Cl)cc1 | -4 | 2
Cn1c(=O)c2c(-c3ccccc3)n(-c3ccccc3)cc2n(C)c1=O | 31 | 7
O=C1N(Cc2ccccc2)c2ccccc2C12Oc1ccccc1C1CC(c3ccco3)=NN12 (stereo unspecified) | 32 | 4
CC1=NN(c2cccc(Cl)c2)C(=O)/C1=C/c1ccc(-c2cc([N+](=O)[O-])ccc2O)o1 | 92* | -3
CCOC(=O)C1CCCCN1S(=O)(=O)c1ccc2[nH]c3c(c2c1)CCCC3 (stereo unspecified) | 62* | 4
CCCOc1ccc(C(=O)Nc2ccccc2[N+](=O)[O-])cc1 | 29 | -9
CCOC(=O)c1cnc(C(F)(F)F)nc1NN=Cc1c(Cl)cccc1Cl | . | -9
COc1ccc(N)cc1-n1c(C)ccc1C | 76* | -4
SMILES | mHTT CaM bind | Pf apPOL inh
CCOc1cccc2c1OC(c1ccc(F)c(F)c1)N1N=C(c3ccco3)CC21 (stereo unspecified) | 14 | -29
OC(CN1c2ccccc2Sc2ccccc21)Cn1cnc(-c2ccccc2)c1-c1ccccc1 (stereo unspecified) | 100* | .
O=C(NCc1csc(-c2cccs2)n1)C1CCN(C(=O)COc2ccccc2)CC1 | 3 | 8
COc1ccc(NC(=O)N(CCCN2CCOCC2)Cc2cccnc2)c(OC)c1 | -1 | 68*
CN(C)CCN(C(=O)CN1C(=O)c2ccccc2C1=O)c1nc2ccc(Cl)cc2s1 | 84* | -5
CCOc1ccc(CNS(=O)(=O)c2ccc3[nH]c(=O)sc3c2)cc1OC | 0 | 0
COC(=O)C(C#N)=C1NC(C)=NC(SC)=C1C#N | . | 12
CN1CCN(c2ccc(/C=C3\Sc4ccccc4C3=O)cc2[N+](=O)[O-])CC1 | 72* | 2
CC(C)(Oc1ccc(Cl)cc1)C(=O)NCCc1ccccc1 | -38 | 0
COc1ccc(Cl)cc1N1CCN(C(=O)NC(C)(C)C)C(C)C1=O (stereo unspecified) | 9 | -2
O=C(O)C1=CC(=C(c2ccc(O)c(C(=O)O)c2)c2ccc(O)c(C(=O)O)c2)C=CC1=O | . | 92*
CCNC(=O)c1ccc2c3c(onc13)-c1ccccc1C2=O | 51* | 0
O=C(Nc1ccc(F)c(Cl)c1)N1CCn2cccc2C1Cc1ccccc1 (stereo unspecified) | 100* | 2
Cc1ccc2[nH]c3c(c2c1)CCCC3NCc1ccc(F)cc1 (stereo unspecified) | 57* | 16
CC(C)n1cnc2cc(CNC(=O)c3cnccn3)ccc21 | 17 | -2
Cc1ccc(C)c(S(=O)(=O)N2CCCC(C)(C(=O)NCc3ccccc3)C2)c1 (stereo unspecified) | -4 | -4
Cc1cccc(CNC(=O)c2ccc3c(c2)n(C)c(=O)c2ccnn23)c1 | 58* | 6
COCCC(=O)N1CCC2(CC1)Nc1cccnc1NC2=NCc1ccccc1 | -1 | -2
CC(=Cc1ccccc1)C=C1SC(=S)N(C2CC(=O)N(CCCCCC(=O)O)C2=O)C1=O (stereo unspecified) | 53* | -94
COc1ccc(C2/C=C\CN(C(=O)Nc3ccccc3-c3ccccc3)CC(=O)N2Cc2ccc(F)cc2)cc1 (stereo unspecified) | 60* | -1
O=C1CC(NCCCN2CCOCC2)C(=O)N1c1ccc(Br)cc1 (stereo unspecified) | 54* | -6
Cc1nc(-c2cccc(NC(=O)C(c3ccccc3)n3cccc3)c2)cs1 (stereo unspecified) | 67* | 6
CCC(=O)N1CCc2c(nc(-c3ccc(F)cc3)[nH]c2=O)C1 | -1 | -4
Cn1nccc1-c1cccc(-c2noc(COc3ccccc3)n2)c1 | -8 | 1
O=C(NC1CCCC1)C1c2ccccc2C(=O)N1C1CCCC1 (stereo unspecified) | -11 | -1
SMILES | mHTT CaM bind | Pf apPOL inh
C=C(C)CC1Nc2ccccc2NC1CC(=C)C (stereo unspecified) | 56* | .
CCC(C(=O)N1CCC(c2nc(C(=O)N3CCCC3)c(C)o2)CC1)c1ccccc1 (stereo unspecified) | 24 | 1
O=C(Nc1nc(-c2ccco2)cs1)c1ccc(-n2cccn2)nn1 | 56* | 30
O=C(Cc1ccc(F)cc1)N(CCCn1ccnc1)c1nc2c(Cl)cccc2s1 | 91* | 4
O=C(NCC1(c2ccccc2)CCOCC1)NC12CC3CC(CC(C3)C1)C2 | -3 | 1
COc1ccccc1CN1CCc2nc(N3CCN(c4ccccc4F)CC3)ncc2C1 | 10 | 1
Cc1ccc(-c2c(C(=O)NCCN3CCN(c4ccccc4)CC3)oc(=O)c3ccccc23)cc1 | 54* | -1
CCn1cc2c3c(cccc31)CN(C(=O)Nc1ccc(OC)cc1OC)CC2 | 27 | -3
N#CC1=C(N)n2c(s/c(=C\c3ccco3)c2=O)=C(C#N)C1c1ccco1 (stereo unspecified) | 46 | -4
CCN(/C=C1/C(=O)N(c2ccccc2)N=C1C)CC | -1 | -1
Cc1cccc(C2=NN(c3ccccc3)[C@@H](C(=O)N3CCOC3=O)[C@@H]2c2ccccc2)c1 | -32 | -6
O=C(Cc1ccc([N+](=O)[O-])cc1)NC1CC(=O)N(c2ccc3c(c2)OCCO3)C1 (stereo unspecified) | -12 | -8
Cc1cc(Cl)ccc1NC(=O)c1ccc(-c2cncnc2)nc1 | -1 | 0
CC(=O)c1ccc2c(c1)C1C=CCC1C(c1ccccc1Cl)N2 (stereo unspecified) | 40 | 3
CC(=O)Nc1cccc(N=Cc2cc(Cc3ccccc3)cc([N+](=O)[O-])c2O)c1 | 51* | -7
Cc1cccc(-c2noc(-c3ccc(N4CCCC4)nc3)n2)c1 | -10 | 1
CCCc1c(C)nc2c(C(=O)NCc3ccc(C)cc3)c[nH]n2c1=O | 21 | 10
O=C1c2ccccc2-c2onc3c(N4CCOCC4)cc(N4CCOCC4)c1c23 | 39 | -3
O=C(Nc1nnc(-c2ccc(Br)s2)o1)C1COc2ccccc2O1 (stereo unspecified) | 13 | -1
COc1ccc(-c2csc(Nc3ccc(N(C)C)cc3)n2)cc1OC | 97* | -1
O=C(CN1CCC2(CC1)N=C(c1cccc(Cl)c1)C(=O)N2)Nc1ccc(Cl)cc1 | 88* | 3
